# Screening results: PubChem BioAssay, several laboratories
# BoNT F protease: BoNT F light chain protease inhibition. AID 588497. inhibition, % at 10 µM. Multiplex microsphere protease cleavage assay, flow cytometry. 360,000 compounds, 0.22% hits; in the data active = inhibition above about 35%, passing the limit was not always enough; inconclusive = no clear call, values can overlap the other calls; also: plate controls were buffer without enzyme for full effect and enzyme alone for no effect
# Anthrax LF inh2: inhibitors of Bacillus anthracis lethal factor protease; AID 588501; 360,000 compounds, 0.12% hits; P15917; multiplex microsphere protease cleavage assay, LF; inhibition, % at 10 µM; also: plate controls were buffer without enzyme for full effect and enzyme alone for no effect
# SSB-PriA inh: K. pneumoniae PriA-SSBct interaction inhibition; AlphaScreen SSBct-PriA binding, biotinylated peptide; inhibition, % at 33 µM; 430,000 compounds, 0.6% hits; AID 1272365; in the data active = inhibition mostly above about 37%, no sharp cut-off; inactive = mostly below about 20%;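 also: plate controls were negative control peptide for no effect and reference peptide for full effect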
# BoNT-A LC inh2: inhibitors of Botulinum neurotoxin A light chain protease; 360,000 compounds, 0.17% hits; inhibition, % at 10 µM; multiplex microsphere protease substrate cleavage, flow cytometry; also: plate controls were buffer without enzyme for full effect and enzyme alone for no effect
# Autofluor counter: counter-screen for toxin protease inhibitors: compound fluorescence; compound autofluorescence counterscreen, microsphere flow cytometry; stronger effect = higher value; fluorescence intensity (no concentration beside the values); 360,000 compounds, 3.1% hits; AID 624483; in the data active = fluorescence intensity above about 16000; inconclusive = no clear call, values can overlap the other calls
# * marks the source's active call; other numbers are inactive results; ? = inconclusive; / = not tested or not shown; + = active, no number; ! = not active in a repeat. Shown are actives, neighbours in structure and some others; about 3.1% of the full set was active somewhere. Rule as the data show it, unless noted: active = inhibition above about 30%; inconclusive = no clear call, values can overlap the other calls; inactive = below that.
SMILES,BoNT F protease,Anthrax LF inh2,SSB-PriA inh,BoNT-A LC inh2,Autofluor counter
O=C(c1ccccc1[N+](=O)[O-])N1CCC(Cc2ccccc2)CC1,-3.3,-0.4,7.7,-2.1,22923*
CCc1cc2c(=O)c(-c3nc4ccccc4n3C)c(C)oc2cc1OC(C)=O,-9.1,-3.0,-1.9,-0.6,5761
C#CCSc1nc(=O)n2cccc(C)c2n1,/,/,18.0,/,/
CC(C)OC(=O)CSc1nnc2n1C(C)(C)Cc1ccccc1-2,-0.6,-2.6,-21.4,0.3,16487*
Cc1ccc(NC(=O)C2CCN(S(C)(=O)=O)CC2)cc1,-8.6,3.2,0.0,?,22760*
COc1ccc(C2C(C(=O)OCC3CCCO3)=C(C)NC3=C2C(=O)CC(c2ccco2)C3)cc1O (configuration not stated),-1.1,-2.4,7.5,-0.5,23267*
CCCSC1=NC2(CCN(C(=O)Nc3ccccc3C(F)(F)F)CC2)N=C1c1ccc(OC)cc1,/,/,0.0,/,/
CCn1c(=S)sc2c(=O)n(-c3ccccc3)c(SC)nc21,-3.3,-3.5,10.1,-0.7,9914
O=C(NCCOc1ccc2nnc(-c3ccc(F)cc3)n2n1)c1ccc(F)c(F)c1,/,/,-20.0,/,/
CCOC(=O)N1CCN(C(=O)CN(c2ccc(OC)c(OC)c2)S(C)(=O)=O)CC1,1.9,0.7,-0.6,-1.4,16773*
CN(C)CCCOc1ccc(Cl)cc1Br,5.1,-1.9,50.6*,0.4,10799
CCN(Cc1cnc2ccccn12)S(=O)(=O)c1ccc(Br)s1,/,/,-14.0,/,/
COc1ccc(NC(=O)Cc2csc(NC(=O)Nc3ccccc3OC)n2)cc1,5.8,3.7,/,-0.3,3788
O=S(=O)(c1ccc(NC(=S)NN=Cc2ccc(O)c(O)c2)cc1)N1CCOCC1,/,/,3.6,/,/
O=C(Nc1nc(-c2ccco2)cs1)c1ccc(N2CCOCC2)nn1,/,/,-8.0,/,/
O=C1C2C3C=CC(C3)C2C(=O)N1c1ccccc1 (configuration not stated),-2.8,-2.5,-5.0,?,22433*
COc1cccc(C(=O)N(Cc2ccccc2)Cc2cc3cc4c(cc3[nH]c2=O)OCCO4)c1,-2.5,-5.6,-5.8,-1.9,20933*
COc1ccc(C(=O)Nc2ccccc2C(=O)O)cc1Cl,4.0,4.6,-4.1,0.7,2422
CCOC(=O)CNC(=O)c1ccccc1,-0.1,1.1,-8.7,-0.1,2512
COCCNC(=O)Nc1cc(OC)cc2cccnc12,/,/,53.0*,/,/
CCOc1cc(NC(=S)Nc2ccccc2)c(OCC)cc1NC(=O)c1ccc(OC)cc1,8.7,-11.5,11.3,6.5,18966*
O=S(=O)(c1ccc(Cl)s1)N1CCN(Cc2ccccc2)CC1,-0.5,-3.0,4.5,-0.3,2762
O=C(COc1ccc(Cl)cc1Cl)NCCC(O)c1ccco1 (configuration not stated),/,/,-15.0,/,/
CCOC(=O)c1oc2ccccc2c1NC(=O)c1ccnn1C,/,/,-11.0,/,/
CCNC(=O)N1CCN(CCn2ccnc2-c2ccccc2)CC1,/,/,12.0,/,/
SMILES,BoNT F protease,Anthrax LF inh2,SSB-PriA inh,BoNT-A LC inh2,Autofluor counter
COc1ccc(-c2noc(Cn3c(=O)n(C(C)C)c(=O)c4ccccc43)n2)cc1OC,/,/,4.0,/,/
N#CCSc1nc2c(sc(=S)n2Cc2ccco2)c(=O)n1-c1ccc(F)cc1,-5.3,-2.4,0.3,-2.6,21835*
CCc1ccc(C(C)NC(=O)Cn2cnc3c(=O)n(C)c(=O)n(C)c32)cc1 (configuration not stated),0.4,-0.8,-11.5,0.5,16189*
Cc1cnc(C(=O)OCC(=O)c2c[nH]c3ccccc23)cn1,?,11.5,-5.0,4.9,9016
CCN1CCN(c2oc(-c3ccccc3C)nc2S(=O)(=O)c2ccccc2)CC1,5.1,-8.1,38.6*,1.3,?
Cc1cc(C)cc(N2C(=O)CC(C3CCCC=C3N3CCOCC3)C2=O)c1 (configuration not stated),/,/,4.0,/,/
CC1CCc2c(sc(NC(=O)C(=O)NCc3ccco3)c2C#N)C1 (configuration not stated),9.5,-10.3,1.6,?,20783*
COc1ccc(NC(=O)CSc2ccc(F)cc2)c([N+](=O)[O-])c1,/,/,65.0*,/,/
C#CC(C)(C)OCC(O)CN1CCN(c2ccc(OC)cc2)CC1 (configuration not stated),/,/,-2.0,/,/
Cn1c(=O)c2c(nc(Sc3ncccn3)n2Cc2ccc(Cl)cc2)n(C)c1=O,-7.4,-10.5,7.4,0.0,4594
O=C(CCCS(=O)(=O)c1ccc(Cl)cc1)Nc1nc(-c2ccccn2)cs1,/,/,33.0*,/,/
Cc1ccsc1/C=C(\C#N)c1nc(-c2ccc(Cl)c(Cl)c2)cs1,/,/,-3.0,/,/
CNc1nc(-c2ccccn2)nnc1-c1ccccc1,-34.8,-0.8,90.9*,-2.9,4939
COc1cc(NC(=O)c2noc3c2CCC3)c(OC)cc1Cl,2.9,-1.3,-11.3,3.2,19679*
COC(=O)Nc1ccc2c(c1)N(C(=O)C1CC1)CC2,/,/,-7.0,/,/
COc1ccccc1CN1C[C@@H]2C[C@@H](c3ccc(C)cc3)N3CCC[C@@]23C1=O,0.7,-1.1,-10.1,-1.4,8339
COc1ccc(Nc2ccc([N+](=O)[O-])cc2[N+](=O)[O-])cc1,-6.3,-1.0,42.7*,-0.7,3307
Cc1cc([N+](=O)[O-])nn1CC(=O)NNC(=S)Nc1ccc(F)cc1,-50.6,-2.9,-4.6,-5.1,11344
Cc1cc2cc(CN(Cc3ccc4c(c3)OCO4)C(=O)c3ccco3)c(=O)[nH]c2cc1C,-0.4,2.0,6.0,-0.1,3173
O=Cc1ccc(-c2ccccc2C(=O)O)o1,15.7,2.7,-7.8,4.0,3091
CCCCNC(=O)Nc1ccccc1CC,?,2.4,-2.3,0.4,4189
COc1ccc2nc(NCCO)[nH]c2c1,10.8,-3.9,-16.7,0.7,2282
COc1ccc(Cl)cc1NC(=O)NC(C)c1ccncc1 (configuration not stated),-4.0,0.1,4.5,-2.4,17204*
CCN1CCN(Cc2c(OC)ccc3ccccc23)CC1,4.3,0.0,-11.4,3.6,19532*
Cc1ccc(OCC(=O)NC(C)c2ccccc2)c(C)c1 (configuration not stated),/,/,-39.0,/,/
SMILES,BoNT F protease,Anthrax LF inh2,SSB-PriA inh,BoNT-A LC inh2,Autofluor counter
Cc1cc(=O)n2c(n1)sc1ccccc12,/,/,-5.0,/,/
O=C(O)c1c(Cl)c(Cl)c(Cl)c(Cl)c1C(=O)N1CCCC1,3.0,-4.7,-16.1,0.7,8073
COCCNC(=O)c1nn2cccnc2c1Cl,-1.7,-0.1,-3.3,0.8,19754*
OC1(c2cccc(C(F)(F)F)c2)CCNCC1,-4.3,-4.9,-16.4,0.0,20667*
O=C(O)CCCNS(=O)(=O)c1ccc(F)cc1,-2.6,-1.2,-4.4,-1.5,24742*
CN(C)c1cnnc(N2CCN(C(=O)C3CCCC3)CC2)c1,/,/,-1.0,/,/
CCOC(=O)c1c(NC(=O)c2ccccc2Br)sc2c1CCc1ccccc1-2,3.6,-2.1,-21.3,?,22027*
C#CCn1c(S(=O)(=O)Cc2ccc(F)cc2)nc(-c2ccccc2)c1-c1ccccc1,-3.6,-4.6,-10.4,-0.1,16327*
CC(C)(C)OC(=O)N1CCNCC1,/,/,0.0,/,/
O=C(NCc1ccccn1)c1cc2cc(Br)ccc2oc1=O,-10.5,-1.9,6.0,-6.0,25730*
